This is a sample that favours compounds with a hit; in the whole collection about 2.9% have one here.
POLH inh = inhibitors of human DNA polymerase eta | recombinant Pol eta, fluorescent DNA replication assay | AID 588591 | Q9Y253 | 390,000 compounds, 1.2% hits | Potency, µM (highest dose often 114 µM), without a hit: top-dose activity change, negative = inhibition, hits mostly inhibitors; note: potency is the fitted concentration of half-maximal effect; % is set by controls: 0 for no effect and ±100 for the full control effect
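Pol eta (10 nM) was preincubated with compounds for 15 min at room temperature, after which fluorescent replication substrate (50 nM final) was added to start the reaction. Fluorescence was read kinetically at 0 and 10 min.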
PI5P4K alpha inh = inhibitors of human PI5P4K alpha; P48426; PI5P4Kalpha enzyme, ADP-Glo luminescence, 60 min; active compounds read low; max response, %; 330,000 compounds, 1.2% hits; AID 652105; active = max response of -50% or lower; inconclusive = between -30% and -50%; inactive = -30% or higher; note: value at the top dose of about 77 µM; % is set by controls: 0 for no effect and ±100 for the full control effect
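Controls without substrate or without enzyme flank wells where PI5P4Kalpha converts substrate using 5 microM ATP (final). Incubation lasts 60 minutes at room temperature; ADP formed is read by ADP-Glo luminescence.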
POLI inh = blocks human DNA polymerase iota activity; Pol iota fluorescent replication assay, 10 min; 390,000 compounds, 1% hits; Potency, µM (top dose mostly 115 µM), inactives show at the highest dose activity, negative = inhibition, actives largely listed as inhibitors; note: potency is the fitted concentration of half-maximal effect
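Fluorescent replication assay read twice, at 0 min and 10 min after adding 50 nM (final) substrate. Enzyme (10 nM) and compounds were first incubated 15 min at room temperature; enzyme-free buffer wells were negative controls.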
Pol beta inh = DNA polymerase beta (human) inhibition; Pol beta primer extension/strand displacement, fluorescence kinetic; Potency, µM (top dose mostly 114 µM), without a hit: top-dose activity change, negative = inhibition, hits mostly inhibitors; 340,000 compounds, 1.3% hits; note: potency is the fitted concentration of half-maximal effect; % is set by controls: 0 for no effect and ±100 for the full control effect
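Homogeneous kinetic assay of primer extension and strand displacement by 10 nM Pol beta, preincubated 15 min at room temperature with compound before 50 nM substrate (final) was added. Read at 0 and 10 min; four-parameter Hill fit.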
12-LOX inh = inhibitors of human 12S-lipoxygenase ALOX12. P18054. purified 12hLO, xylenol orange hydroperoxide absorbance. Potency, µM (doses to about 108 µM), for inactives: top-dose activity change, negative = inhibition, actives largely listed as inhibitors. 580,000 compounds, 1.1% hits. AID 1671190; note: potency is the fitted concentration of half-maximal effect; % is set by controls: 0 for no effect and ±100 for the full control effect
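Purified human 12hLO (150 nM final) in 25 mM Hepes, 0.01% Triton X-100, pH 7.0 was preincubated 15 min at room temperature with compound. Then 40 uM arachidonic acid was added, 30 min. Hydroperoxide was read by Fe-XO absorbance ratio 573/405 nm.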
POLK inh = blocks human DNA polymerase kappa activity. Q9UBT6. Potency, µM (highest dose often 107 µM), for the others: at the highest dose activity, negative = inhibition, actives largely listed as inhibitors. purified Pol kappa, fluorescent DNA synthesis assay, 10 min. 400,000 compounds, 0.53% hits; note: potency is the fitted concentration of half-maximal effect; % is set by controls: 0 for no effect and ±100 for the full control effect
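Activity was followed as the change in fluorescence between reads at 0 and 10 min after starting the reaction with 50 nM substrate. Beforehand, 10 nM polymerase had been preincubated with compound for 15 min at room temperature.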
PGK validate = blocks T. brucei phosphoglycerate kinase | AID 686980 | shares compounds with POLK inh | 500 compounds, 79% hits | TbPGK coupled GAPDH assay, Kinase-Glo luminescence | Potency, µM (top dose mostly 57.5 µM), for inactives: top-dose activity change, negative = inhibition, most hits filed as inhibitors; note: potency is the fitted concentration of half-maximal effect; % is set by controls: 0 for no effect and ±100 for the full control effect; nearly all actives have a fitted effect of over 65% in size
Target sequence (P07378 whole entry, looked up): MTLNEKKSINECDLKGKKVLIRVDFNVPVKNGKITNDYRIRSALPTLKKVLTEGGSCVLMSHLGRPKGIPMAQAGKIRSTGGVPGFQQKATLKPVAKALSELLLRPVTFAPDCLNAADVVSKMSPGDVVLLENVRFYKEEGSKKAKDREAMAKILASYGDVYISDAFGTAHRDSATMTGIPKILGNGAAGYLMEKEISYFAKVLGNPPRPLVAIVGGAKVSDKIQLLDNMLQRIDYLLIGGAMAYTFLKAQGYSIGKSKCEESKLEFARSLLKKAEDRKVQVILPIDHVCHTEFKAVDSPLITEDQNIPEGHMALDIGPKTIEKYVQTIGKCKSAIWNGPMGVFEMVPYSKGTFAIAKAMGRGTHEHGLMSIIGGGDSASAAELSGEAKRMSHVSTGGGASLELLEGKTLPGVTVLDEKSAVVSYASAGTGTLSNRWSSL
POLI cherry-pick = Confirm cherry-picked inhibitors of human polymerase iota. shares compounds with POLK inh. Pol iota primer extension, TAMRA/BHQ fluorescence. Potency, µM, actives largely listed as inhibitors. 1,500 compounds, 77% hits. AID 720496; note: potency is the fitted concentration of half-maximal effect
* marks the source's active call; other numbers are inactive results; ? = inconclusive; . = no result given; [ ] = another dose, or the depositor's remark. Unless noted, calls come from the whole dose curve; as a rule, active = well fitted curve in the direction sought with a large enough effect; inconclusive = small, poorly fitted or top-dose-only effect, or another doubt; inactive = no such curve, though single readings can be large; an effect the other way counts as inactive or inconclusive.

SMILES	POLH inh	PI5P4K alpha inh	POLI inh	Pol beta inh	12-LOX inh	POLK inh	PGK validate	others
CN(C)c1ccc(C=C2SC(=S)NC2=O)cc1	?	-14	?	.	-19%	-22%	.
Cc1cccc(NC(=O)CN2C(=O)N/C(=C\c3ccccc3OCc3ccc(C(=O)O)cc3)C2=O)c1	?	-18	?	50µM*	23%	?	.	POLI cherry-pick=75*
Cc1cccc(/C(N)=N/OC(=O)c2ccc3c(c2)OCO3)c1	-10%	?	-15%	-2%	-18%	-13%	10µM*
Cc1cc(NC(=O)N2CCSc3ncccc32)ccc1Br	.	.	.	.	9%	.	.
COc1ccc(NC(=O)Cn2nnc3sc4c(c3c2=O)CCCC4)cc1	-2%	.	-5%	-26%	-7%	-21%	.
Cc1ccccc1Nc1nn2c(=O)c3ccc(C(=O)NCc4ccccc4)cc3nc2s1	?	.	79µM*	13µM*	-16%	0%[60.1 µM]	.	POLI cherry-pick=?
COc1ccc(C2CCCN2C(=O)c2ccc(-n3cccn3)cc2)c(OC)c1 (centres undefined)	.	.	.	.	16%	.	.
COc1ccccc1NC(=O)c1cc2ccccc2o/c1=N\O	?	-2	79µM*	20µM*	453%	-39%	.	POLI cherry-pick=?
COc1ccc(S(=O)(=O)N(C(=O)C(C)C)c2ccc3oc(=O)sc3c2)cc1	-14%	.	?	-29%	?	10%	.
CCOC(=O)c1cc(-c2ccc(OC)cc2)nn1-c1ccccc1C(=O)O	-3%	-18	-27%	3.2µM*	?	-13%	?
Cc1ccc(NC(=O)CN2C(=O)S/C(=C/c3ccc(-c4cccc(C(=O)O)c4)o3)C2=O)cc1	5.6µM*	?	25µM*	11µM*	40µM*	32µM*	12µM*
C/C(=N\NC(=O)c1cccc(N/N=C(\C)c2ccccc2)c1)c1ccccc1	-19%	-27	105%	0%	?	-8%	.
C[C@@H]1O[C@@H](O[C@@H]2[C@@H](O)[C@H](OCCc3ccc(O)c(O)c3)O[C@H](CO)[C@H]2OC(=O)/C=C/c2ccc(O)c(O)c2)[C@H](O)[C@H](O)[C@H]1O	-5%	-26	?	.	-17%	22µM*	.	POLI cherry-pick=21*
CCC(=O)Oc1ccc2c(=O)c(-c3ccc(Cl)cc3)coc2c1	.	.	.	.	3%	.	.
CC1=C(C(=O)Nc2cccnc2)C(c2ccccc2)n2nc(SCc3ccccc3)nc2N1 (centres undefined)	4%	.	1%	27%	-17%	-13%	.
COc1ccccc1C(=O)Nc1nc2ccccc2s1	-5%	?	?	-27%	-3%	14%	16µM*
Cc1ccccc1-n1nnnc1C1(Nc2ccccc2)CCCC1	.	.	.	.	-17%	.	.
COc1ccc(-c2cc3nc(C)n(N)c(=O)c3s2)cc1	-6%	-53*	10%	-9%	2%	-12%	4.1µM*
O=C(COc1ccccc1F)Nc1nn2cc(-c3ccccc3)nc2s1	.	.	.	.	10%	.	.
Cc1cccc(CN2C[C@@H]3C(=O)N(CCN4CCc5ccccc5C4)C(=O)[C@@H]3C2)c1	.	.	.	.	62%	.	.
Cn1nc(C(=O)OCCOc2cccc(Br)c2)c2ccccc2c1=O	.	.	.	.	4%	.	.
CCN(CC)c1ccc(C=Nc2ccc(F)cc2)cc1	.	.	.	.	31%	.	.
CC[C@]1(O)CC2CN(CCc3c([nH]c4ccccc34)[C@@](C(=O)OC)(c3cc4c(cc3OC)N(C)[C@H]3[C@@](O)(C(=O)OC)[C@H](OC(C)=O)[C@]5(CC)C=CCN6CC[C@]43[C@@H]65)C2)C1 (some centres undefined)	.	.	?	.	.	-1%[19.4 µM]	.
CC(C)CCn1nnnc1C(c1ccccc1)N1CCN(C)CC1 (centres undefined)	-1%	-1	9%	3%	6%	5%	.
Cc1cnc(C(=O)OCC(=O)c2ccc3ccccc3c2)cn1	.	.	.	.	-10%	.	.
SMILES	POLH inh	PI5P4K alpha inh	POLI inh	Pol beta inh	12-LOX inh	POLK inh	PGK validate	others
Cc1ccc(C(=O)O/N=C(\N)c2ccccn2)cc1	-8%	-55*	30%	-2%	24%	-9%	6.5µM*
CC(C)CCN1CCN(Cc2ccc3nsnc3c2)CC1CCO (centres undefined)	-2%	-2	25%	-1%	1%	-18%	-8%
CC(=O)c1ccc2c(c1)C1C=CCC1C(C(=O)O)N2 (centres undefined)	1µM*	-91*	1.6µM*	32µM*	?	3.5µM*	9.2µM*
CCC(C)c1ccc(-c2nc3ccccc3c(C(=O)O)c2C)cc1 (centres undefined)	.	.	.	.	-11%	.	.
Cc1ccc(S(=O)(=O)NCc2ccc(C(=O)NCCc3ccc(S(N)(=O)=O)cc3)cc2)cc1	?	1	32µM*	?	0%	-13%	.	POLI cherry-pick=?
CCCc1cc(=O)[nH]c(SCc2noc(-c3ccc(C)cc3)n2)n1	.	.	.	.	-18%	.	.
Cn1c(=O)c2c(nc(Cl)n2CCCC#N)n(C)c1=O	.	.	.	.	-5%	.	.
Cn1c(N)c(C(=O)COC(=O)c2cc(-c3ccc(F)cc3)nc3ccccc23)c(=O)n(C)c1=O	.	.	.	.	-18%	.	.
C/C(=N/OC(=O)c1ccc(C)cc1)c1cccs1	-2%	-25	10%	-12%	0%	-11%	10µM*
CCOC(=O)C1=C(C)N(C)C(=O)C1(c1cc(C)c(O)c(C)c1)C(F)(F)F (centres undefined)	.	.	.	.	-30%	.	.
CC1=NOC(=O)/C1=C/c1ccc(O)c(Br)c1	?	?	?	9%	?	-5%	.
COc1ccc(C(=O)O/N=C(\C)c2ccccc2)cc1	-1%	?	-6%	14%	-3%	-11%	8.2µM*
CN(C)C(C(=O)N(Cc1cccc(O)c1)C1CC1)c1ccccc1F (centres undefined)	.	.	.	.	48%	.	.
O=C(Nc1ccc2c(c1)OCCO2)c1coc2ccccc2c1=O	?	-16	6%	41%	-23%	-4%	4.1µM*
O=C(O)c1ccc(-n2cccc2/C=C2\SC(=O)N(Cc3ccc(Cl)c(Cl)c3)C2=O)cc1	.	.	.	.	.	.	.	POLI cherry-pick=67*
COC(=O)c1sccc1NC(=O)Nc1ccc(F)cc1	-15%	1	-7%	3%	?	0%	13µM*
N=C1S/C(=C\c2ccco2)C(=O)N1c1nccs1	?	-16	?	?	0%	-36%	.
CCO/C(=C/c1sc2ccc(OC)cc2[n+]1CCCS(=O)(=O)[O-])CC	-3%	1	-16%	-1%	-22%	-13%	.
CCOc1ccc(C(=O)O/N=C(\N)c2ccccn2)cc1	-24%	-79*	46%	10%	-39%	-6%	9.2µM*
O=C(CSc1nnc(COc2ccccc2Cl)o1)NC(=O)NCc1ccco1	50µM*	-75*	40µM*	14µM*	-19%	?	.	POLI cherry-pick=67*
CCc1ccc(OCC(=O)c2c(O)c3ccccc3oc2=O)cc1	-2%	-3	?	-4%	?	-15%	.

Assay outcomes deposited in PubChem BioAssay by National Center for Advancing Translational Sciences (NCATS).
